We go through ten sequences from article PMC8384837, “Expanding the binding specificity for RNA recognition by a PUF domain”.

Experiment in all cases: yeast three-hybrid, YBZ-1, SC-Leu-His + 0.5 mM 3-AT, 4 days
Holding throughout (details): tags: N-Gal4 AD-HA kept; label: inside an RPR1-promoter hybrid RNA with tandem MS2 sites; ssRNA

The target in test [1] is PUM1 PUF domain R3-LFG (Homo sapiens, UniProt Q14671 828-1176, C935L;R936F;Q939G). In short, it runs like this: (§1)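 A centromeric plasmid in strain YBZ-1 co-expressed Pumilio-1 PUF domain libraries, randomized at the three base-contacting residues of each repeat, with matching RNA elements; the strain carries a LexA–MS2 coat fusion and a HIS3 reporter. After four days on SC-Leu (input) or SC-Leu-His + 0.5 mM 3-AT (selection), the repeat regions were PCR-amplified and Illumina-sequenced. The interaction score is the log change in variant frequency from input to selection, using log2 and a pseudocount of 1 where absent.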

For test [2], the target named is PUM1 PUF domain R1-SPR (Homo sapiens, UniProt Q14671 828-1176, R864P;Q867R). In short, it runs like this:
as §1

Test [3] has as its target PUM1 PUF domain R1-RVT (Homo sapiens, UniProt Q14671 828-1176, S863R;R864V;Q867T). In outline:
as §1

For test [4], the target named is PUM1 PUF domain R1-KNS (Homo sapiens, UniProt Q14671 828-1176, S863K;R864N;Q867S). In short, it runs like this: as §1
Test [5] has as its target PUM1 PUF domain R4-GNC (Homo sapiens, UniProt Q14671 828-1176, N971G;H972N;Q975C). In outline:
as §1

The target in test [6] is PUM1 PUF domain R8-PWH (Homo sapiens, UniProt Q14671 828-1176, N1122P;Y1123W;Q1126H). In short, it runs like this: as §1
Test [7] deals with PUM1 PUF domain R7-EHG (Homo sapiens, UniProt Q14671 828-1176, S1079E;N1080H;E1083G). In outline:
as §1

Test [8] addresses PUM1 PUF domain R5-DKQ (Homo sapiens, UniProt Q14671 828-1176, C1007D;R1008K). In outline:
as §1

Test [9] addresses PUM1 PUF domain R5-FRC (Homo sapiens, UniProt Q14671 828-1176, C1007F;Q1011C). In short, it runs like this: as §1
In test [10] the target is PUM1 PUF domain R5-KQD (Homo sapiens, UniProt Q14671 828-1176, C1007K;R1008Q;Q1011D). In outline:
as §1

Consider “GGCUAGAACUAGUGGAUCCCCCGGCGCCCGGCGGCUCGAGCCCGGGUAAGUGUAAGUAGUCUGCAUGCCGCCGGGCGCCAUGCCUGCAGGUCGACUCUAGAAAACAUG”, for which the binding signal in test [1] is 4.75 log2 enrichment (interaction score).

Regarding “GGCUAGAACUAGUGGAUCCCCCGGCGCCCGGCGGCUCGAGCCCGGGUAAGUGUAAAUUGUCUGCAUGCCGCCGGGCGCCAUGCCUGCAGGUCGACUCUAGAAAACAUG”, the binding signal in test [2] was 1.48 log2 enrichment (interaction score); in test [3], 4.35 log2 enrichment (interaction score); in test [4] it was 3.86 log2 enrichment (interaction score). On to “GGCUAGAACUAGUGGAUCCCCCGGCGCCCGGCGGCUCGAGCCCGGGUAAGUGUAAAUGGUCUGCAUGCCGCCGGGCGCCAUGCCUGCAGGUCGACUCUAGAAAACAUG”, for which, in [3], the binding signal is 3.15 log2 enrichment (interaction score).

As for “GGCUAGAACUAGUGGAUCCCCCGGCGCCCGGCGGCUCGAGCCCGGGUAAGUGUAAAUCGUCUGCAUGCCGCCGGGCGCCAUGCCUGCAGGUCGACUCUAGAAAACAUG”, the binding signal is 2.62 log2 enrichment (interaction score) in test [2] and 5.15 log2 enrichment (interaction score) in test [3].

Consider “GGCUAGAACUAGUGGAUCCCCCGGCGCCCGGCGGCUCGAGCCCGGGUAAGUGUAAUUAGUCUGCAUGCCGCCGGGCGCCAUGCCUGCAGGUCGACUCUAGAAAACAUG”, for which the binding signal in test [1] was 1.87 log2 enrichment (interaction score). As for “GGCUAGAACUAGUGGAUCCCCCGGCGCCCGGCGGCUCGAGCCCGGGUAAGUGUACAUAGUCUGCAUGCCGCCGGGCGCCAUGCCUGCAGGUCGACUCUAGAAAACAUG”, in test [5], the binding signal was 3.28 log2 enrichment (interaction score). Consider “GGCUAGAACUAGUGGAUCCCCCGGCGCCCGGCGGCUCGAGCCCGGGUAAGUGUAAAUAGUCUGCAUGCCGCCGGGCGCCAUGCCUGCAGGUCGACUCUAGAAAACAUG”, for which the binding signal was 2.69 log2 enrichment (interaction score) in [6], 1.09 log2 enrichment (interaction score) in test [5] and 1.41 log2 enrichment (interaction score) in test [1]. Regarding “GGCUAGAACUAGUGGAUCCCCCGGCGCCCGGCGGCUCGAGCCCGGGUAAGUGUAUAUAGUCUGCAUGCCGCCGGGCGCCAUGCCUGCAGGUCGACUCUAGAAAACAUG”, the binding signal in test [5] is 3.99 log2 enrichment (interaction score).

Turning to “GGCUAGAACUAGUGGAUCCCCCGGCGCCCGGCGGCUCGAGCCCGGGUAAGUCUAAAUAGUCUGCAUGCCGCCGGGCGCCAUGCCUGCAGGUCGACUCUAGAAAACAUG”, the binding signal in [7] is 5.15 log2 enrichment (interaction score). With “GGCUAGAACUAGUGGAUCCCCCGGCGCCCGGCGGCUCGAGCCCGGGUAAGUGUCAAUAGUCUGCAUGCCGCCGGGCGCCAUGCCUGCAGGUCGACUCUAGAAAACAUG”, the binding signal is 5.31 log2 enrichment (interaction score) in test [8], 3.83 log2 enrichment (interaction score) in [9] and 2.75 log2 enrichment (interaction score) in test [10].
